# According to PubChem BioAssay (NCATS):
# Where “and” joins values, the source holds several entries; their conditions need not be identical. Identical values can stand only once. Records with an inconclusive call do not appear. Where a call stands in place of a potency, no number is given. A structure can be active in one record and inactive in another. Calls of active or inactive are those of the source. Calls come from the whole dose curve; as a rule, active = well fitted inhibition curve with a large enough effect; inconclusive = small, poorly fitted or top-dose-only effect; inactive = flat fitted curve, though single readings scatter.
# How the values were obtained:
# [1] = tested on: PC15; assay: qHTS profiling for inhibitors of Plasmodium falciparum proliferation (AID 504749); details: P. falciparum in erythrocytes, SYBR Green DNA, 72 h; series mostly up to 28.7 µM
# In short: (§1)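 Quantitative HTS: compounds pinned into medium, infected erythrocytes added (0.3% parasitemia, 2.5% hematocrit), 72 h culture at 37 C under 5% CO2. Saponin/Triton lysis with SYBR Green I, overnight RT, then fluorescence read.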
# [2] = tested on: PC49; assay: as above; details: P. falciparum in erythrocytes, SYBR Green DNA, 72 h; series mostly up to 28.7 µM
# In short: as §1
# [3] = tested on: SC27B; assay: as above; details: P. falciparum in erythrocytes, SYBR Green DNA, 72 h; series mostly up to 28.7 µM
# In short: as §1
# [4] = tested on: TAB109; assay: as above; details: P. falciparum in erythrocytes, SYBR Green DNA, 72 h; series mostly up to 28.7 µM
# In short: as §1
# [5] = tested on: TAB113; assay: as above; details: P. falciparum in erythrocytes, SYBR Green DNA, 72 h; series mostly up to 28.7 µM
# In short: as §1
# [6] = tested on: TAB165; assay: as above; details: P. falciparum in erythrocytes, SYBR Green DNA, 72 h; series mostly up to 28.7 µM
# In short: as §1
# [7] = tested on: W2; assay: as above; details: P. falciparum in erythrocytes, SYBR Green DNA, 72 h; series mostly up to 28.7 µM
# In short: as §1
# [8] = tested on: CRL-7250; assay: Cytotoxic Profiling of Annotated Libraries Using Quantitative High-Throughput Screening (AID 1296008); details: Five cell lines viability, CellTiter-Glo ATP luminescence, 48-72 h; max response: stronger effect = lower value
# In short: (§2)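 Compounds were pin-transferred onto cells and incubated 48 or 72 hr at 37 degree Celsius, 95% humidity. CellTiter-Glo was added, plates sat 10 min at room temperature, then ATP-coupled luminescence was imaged as the viability read-out.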
# [9] = tested on: HEK293; assay: as above; details: Five cell lines viability, CellTiter-Glo ATP luminescence, 48-72 h; max response: stronger effect = lower value
# In short: as §2
# [10] = tested on: HaCat; assay: as above; details: Five cell lines viability, CellTiter-Glo ATP luminescence, 48-72 h; max response: stronger effect = lower value
# In short: as §2
# [11] = tested on: KB-3-1; assay: as above; details: Five cell lines viability, CellTiter-Glo ATP luminescence, 48-72 h; max response: stronger effect = lower value
# In short: as §2
# [12] = tested on: NIH3T3; assay: as above; details: Five cell lines viability, CellTiter-Glo ATP luminescence, 48-72 h; max response: stronger effect = lower value
# In short: as §2
# [13] = tested on: CRL-7250; assay: qHTS assay to identify novel small-molecules to repurpose for Merkel cell carcinoma treatment (AID 1296009); details: MCC and control cell lines, CellTiter-Glo viability, 72 h; series mostly up to 44.8 µM
# In short: (§3)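 Viability readout: ATP luminescence (CellTiter-Glo) after 72 hr drug exposure at 37 degree celsius. Dose-response format was 8 points for NPC and 11 points for MIPE; data normalized to in-plate controls.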
# [14] = tested on: MCC-13; assay: as above; details: MCC and control cell lines, CellTiter-Glo viability, 72 h; series mostly up to 46 µM
# In short: as §3
# [15] = tested on: MCC-26; assay: as above; details: MCC and control cell lines, CellTiter-Glo viability, 72 h; series mostly up to 46 µM
# In short: as §3
# [16] = tested on: MKL-1; assay: as above; details: MCC and control cell lines, CellTiter-Glo viability, 72 h; series mostly up to 46 µM
# In short: as §3
# [17] = tested on: MKL-2; assay: as above; details: MCC and control cell lines, CellTiter-Glo viability, 72 h; series mostly up to 46 µM
# In short: as §3
# [18] = tested on: PC26; assay: qHTS profiling for inhibitors of Plasmodium falciparum proliferation (AID 504749); details: P. falciparum in erythrocytes, SYBR Green DNA, 72 h; series mostly up to 28.7 µM
# In short: as §1
# [19] = tested on: HEK293T; assay: qHTS assay to identify novel small-molecules to repurpose for Merkel cell carcinoma treatment (AID 1296009); details: MCC and control cell lines, CellTiter-Glo viability, 72 h; at 44.8 µM (top of the series)
# In short: as §3
# [20] = tested on: HACAT; assay: as above; details: MCC and control cell lines, CellTiter-Glo viability, 72 h; at 44.8 µM (top of the series) unless noted
# In short: as §3
# Note: nearly all actives have a fitted effect of over 60% in size.
# Potency is the fitted concentration of half-maximal effect.
compound,measurement,setting,value
CC[N+](CC)(CC)CC,Potency,[1],inactive
same,Potency,[2],inactive
same,Potency,[3],inactive
same,Potency,[4],inactive
same,Potency,[5],inactive
same,Potency,[6],inactive
same,Potency,[7],inactive
same,outcome,[8],inactive
same,max response,[9],-5.65% (inactive)
same,max response,[10],-5.59% (inactive)
same,max response,[11],-7.23% (inactive)
same,outcome,[12],inactive
same,outcome,[13],inactive
same,Potency,[14],inactive
same,Potency,[15],inactive
same,Potency,[16],inactive
same,Potency,[17],inactive
CC(C)=CC1C(C(=O)OCc2cccc(Oc3ccccc3)c2)C1(C)C (stereo not drawn),Potency,[1],inactive
same,Potency,[18],inactive
same,Potency,[2],inactive
same,Potency,[3],inactive
same,Potency,[4],inactive
same,Potency,[5],inactive
same,Potency,[6],inactive
same,outcome,[8],inactive
same,outcome,[9],inactive
same,max response,[10],2.03% (inactive)
same,max response,[11],3.42% (inactive)
same,outcome,[12],inactive
same,outcome,[13],inactive
same,outcome,[19],inactive
same,Potency,[14],inactive
same,Potency,[15],inactive
same,Potency,[16],inactive
same,Potency,[17],inactive
COc1ccc(C(=O)c2c(C)n(CCN3CCOCC3)c3ccccc23)cc1,Potency,[1],inactive
same,Potency,[2],inactive
same,Potency,[3],inactive
same,Potency,[4],inactive
same,Potency,[5],inactive
same,Potency,[6],inactive
same,Potency,[7],inactive
same,max response,[8],-23.7% (inactive)
same,outcome,[8],inactive
same,max response,[9],-9.73% (inactive)
same,max response,[10],-26.9% (inactive)
same,outcome,[10],inactive
same,max response,[11],5.69% (inactive) and 21.2% (inactive)
same,max response,[12],-11.5% (inactive)
same,outcome,[12],inactive
same,outcome,[13],inactive
same,outcome,[20],inactive
same,Potency,[14],inactive
same,Potency,[16],inactive
same,Potency,[17],inactive
Clc1ccc(COC(Cn2ccnc2)c2ccc(Cl)cc2Cl)cc1 (stereo not drawn),Potency,[1],2.82 µM (active)
same,Potency,[18],1.9 µM (active)
same,Potency,[2],8.91 µM (active)
same,Potency,[3],2.51 µM (active)
same,Potency,[4],2.51 µM (active)
same,Potency,[5],2.82 µM (active)
same,Potency,[6],0.708 µM (active)
same,Potency,[7],1.2 µM (active)
same,max response,[8],1.02% (inactive)
same,outcome,[8],inactive
same,max response,[9],-1.16% (inactive)
same,max response,[10],-11% (inactive)
same,max response,[11],-10.4% (inactive) and -10.7% (inactive)
same,outcome,[13],inactive
same,Potency,[14],inactive
same,Potency,[15],21.1 µM (active) and inactive
same,Potency,[16],23.7 µM (active) and inactive
c1ccc2c(c1)Nc1ccccc1S2,Potency,[2],inactive
same,Potency,[3],inactive
same,Potency,[5],inactive
same,Potency,[7],3.38 µM (active)
same,outcome,[8],inactive
same,max response,[9],-4.55% (inactive)
same,max response,[10],-0.234% (inactive)
same,outcome,[10],inactive
same,max response,[11],3% (inactive) and -4.89% (inactive)
same,max response,[12],-3.03% (inactive) and 0.216% (inactive)
same,outcome,[13],inactive
same,outcome,[20],inactive
same,Potency,[14],inactive
same,Potency,[15],inactive
same,Potency,[16],inactive
same,Potency,[17],inactive
CN(C)[C@@H]1C(=O)C(C(N)=O)=C(O)[C@@]2(O)C(=O)C3=C(O)c4c(O)cccc4[C@@](C)(O)[C@H]3C[C@@H]12,max response,[8],-3.81% (inactive)
same,outcome,[8],inactive
same,max response,[9],-12.7% (inactive)
same,max response,[10],-13.2% (inactive) and 4.81% (inactive)
same,max response,[11],-1.95% (inactive) and 4.68% (inactive)
same,max response,[12],-3.21% (inactive) and -4.63% (inactive)
same,outcome,[13],inactive
same,Potency,[14],inactive
same,Potency,[16],inactive
same,Potency,[17],inactive
CN1CCN(C(=O)O[C@H]2c3nccnc3C(=O)N2c2ccc(Cl)cn2)CC1,Potency,[1],inactive
same,Potency,[18],inactive
same,Potency,[3],inactive
same,Potency,[4],inactive
same,Potency,[5],inactive
same,Potency,[6],inactive
same,Potency,[7],inactive
same,outcome,[8],inactive
same,max response,[9],3.04% (inactive)
same,outcome,[9],inactive
same,max response,[10],-17.1% (inactive)
same,outcome,[10],inactive
same,max response,[11],4.48% (inactive)
same,max response,[12],-1.04% (inactive) and -0.741% (inactive)
same,outcome,[13],inactive
same,outcome,[20],inactive
same,outcome,[19],inactive
same,Potency,[14],inactive
same,Potency,[16],inactive
same,Potency,[17],inactive
CC(=O)[C@H]1CC[C@H]2[C@@H]3CC[C@H]4C[C@](C)(O)CC[C@]4(C)[C@H]3CC[C@]12C,Potency,[1],inactive
same,Potency,[18],inactive
same,Potency,[2],inactive
same,Potency,[3],inactive
same,Potency,[4],inactive
same,Potency,[5],inactive
same,Potency,[6],inactive
same,outcome,[8],inactive
same,outcome,[9],inactive
same,outcome,[10],inactive
same,max response,[11],-8.61% (inactive)
same,outcome,[12],inactive
same,outcome,[13],inactive
same,outcome,[20],inactive
same,outcome,[19],inactive
same,Potency,[14],inactive
same,Potency,[15],inactive
same,Potency,[16],inactive
same,Potency,[17],inactive
CC(C)NCC(O)c1ccccc1Cl (stereo not drawn),Potency,[1],11.2 µM (active)
same,Potency,[3],10 µM (active)
same,Potency,[4],4.47 µM (active)
same,Potency,[5],12.6 µM (active)
same,Potency,[7],3.38 µM (active)
same,outcome,[8],inactive
same,outcome,[9],inactive
same,max response,[10],-6.64% (inactive)
same,max response,[11],-12% (inactive)
same,max response,[12],-1.73% (inactive)
same,outcome,[13],inactive
same,outcome,[19],inactive
same,Potency,[14],inactive
same,Potency,[16],inactive
same,Potency,[17],inactive
CC(C)(C)CC(C)(C)c1ccc(O)cc1,Potency,[1],inactive
same,Potency,[18],inactive
same,Potency,[3],inactive
same,Potency,[4],inactive
same,Potency,[5],inactive
same,Potency,[6],inactive
same,Potency,[8],38.6 µM (active)
same,max response,[8],-2.09% (inactive)
same,Potency,[9],19.3 µM (active)
same,max response,[10],-11.5% (inactive)
same,max response,[11],33.4% (inactive) and 13.2% (inactive)
same,outcome,[12],inactive
same,Potency,[14],inactive
same,Potency,[15],inactive
same,Potency,[17],24.3 µM (active)
O=C1CC[C@@]2(O)[C@H]3Cc4ccc(O)c5c4[C@@]2(CCN3CC2CC2)[C@H]1O5,max response,[8],-7.93% (inactive)
same,outcome,[8],inactive
same,max response,[9],-3.14% (inactive) and -3.82% (inactive)
same,outcome,[10],inactive
same,max response,[11],6.29% (inactive)
same,outcome,[11],inactive
same,max response,[12],-0.716% (inactive)
same,outcome,[12],inactive
same,outcome,[13],inactive
same,outcome,[20],inactive
same,Potency,[14],inactive
same,Potency,[15],inactive
same,Potency,[16],inactive
same,Potency,[17],inactive
NCCc1cc(O)c(O)cc1O,Potency,[1],inactive
same,Potency,[18],inactive
same,Potency,[2],inactive
same,Potency,[3],inactive
same,Potency,[5],inactive
same,Potency,[6],inactive
same,Potency,[7],inactive
same,max response,[8],3.51% (inactive)
same,outcome,[9],inactive
same,outcome,[10],inactive
same,max response,[11],9.04% (inactive)
same,outcome,[12],inactive
same,outcome,[20],inactive
same,outcome,[19],inactive
same,Potency,[14],inactive
same,Potency,[16],inactive
same,Potency,[17],inactive
